Most compounds without a hit are left out; they make up all but 12% or so of the library.
HP1b binding inh – blocks HP1-beta chromodomain binding to methylated histone tails. AlphaScreen HP1-beta / biotin-H3K9me3 peptide binding. Potency, µM (top dose mostly 114 µM), actives largely listed as inhibitors. hit rate 0.56% among 390,000; also: nearly all actives have a fitted effect of over 70% in size
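HP1-beta protein (50 nM final) preincubated 30 min at room temperature with biotinylated H3(1-18)K9me3 peptide (50 nM) in PBS pH 7.4, 0.01% Tween-20, then compound added for 30 min. AlphaScreen streptavidin donor/nickel chelate acceptor beads (10 ug/mL final), 30 min dark, luminescence read.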
BAZ2B block – inhibitors of human BAZ2B bromodomain. Q9UIF8. AlphaScreen BAZ2B-H3K14Ac peptide displacement. Potency, µM (titrated, usually from 114 µM), usual class: inhibitors. hit rate 4.4% among 360,000. AID 504333; also: nearly all actives have a fitted effect of over 60% in size
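Complex of BAZ2B and biotin-H3K14Ac (50 nM apiece) forms over 30 min at RT, then faces library compounds up to 110 uM for another 30 min; AlphaScreen beads added, 20 min dark incubation, luminescence read.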
JMJD2A Tudor – JMJD2A Tudor domain (human) inhibition | O75164 | AlphaScreen JMJD2A-Tudor / H3K4me3 peptide binding | Potency, µM (series often up to 114 µM), hits mostly inhibitors | hit rate 4.4% among 390,000 | AID 504339; also: nearly all actives have a fitted effect of over 50% in size
Sfp inh – blocks B. subtilis Sfp PPTase activity; Q9F4F7; Biochemical Sfp PPTase activity, qHTS; Potency, µM, most hits filed as inhibitors; hit rate 3.5% among 310,000;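 also: the enzyme is Sfp with the accession as filed and its product quenches rhodamine fluorescence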
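Fluorescence-quenching assay: 15 nM Sfp-PPTase preincubated 15 min at room temperature with compound, then 5 uM rhodamine-CoA and 12.5 uM BHQ-2-labelled YbbR peptide added. Fluorescence (ex 525/em 598 nm) read at start and after 30 min; difference gives rate.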
PLK1 PBD block – inhibitors of human PLK1 polo-box domain binding; P53350; Plk1 PBD binding of FITC phosphopeptide, fluorescence polarization; hit rate 2.8% among 360,000; Potency, µM, most hits filed as inhibitors; also: series mostly up to about 57 µM; nearly all actives have a fitted effect of over 65% in size
Target sequence (P53350 whole entry, looked up, the tested form may be a part): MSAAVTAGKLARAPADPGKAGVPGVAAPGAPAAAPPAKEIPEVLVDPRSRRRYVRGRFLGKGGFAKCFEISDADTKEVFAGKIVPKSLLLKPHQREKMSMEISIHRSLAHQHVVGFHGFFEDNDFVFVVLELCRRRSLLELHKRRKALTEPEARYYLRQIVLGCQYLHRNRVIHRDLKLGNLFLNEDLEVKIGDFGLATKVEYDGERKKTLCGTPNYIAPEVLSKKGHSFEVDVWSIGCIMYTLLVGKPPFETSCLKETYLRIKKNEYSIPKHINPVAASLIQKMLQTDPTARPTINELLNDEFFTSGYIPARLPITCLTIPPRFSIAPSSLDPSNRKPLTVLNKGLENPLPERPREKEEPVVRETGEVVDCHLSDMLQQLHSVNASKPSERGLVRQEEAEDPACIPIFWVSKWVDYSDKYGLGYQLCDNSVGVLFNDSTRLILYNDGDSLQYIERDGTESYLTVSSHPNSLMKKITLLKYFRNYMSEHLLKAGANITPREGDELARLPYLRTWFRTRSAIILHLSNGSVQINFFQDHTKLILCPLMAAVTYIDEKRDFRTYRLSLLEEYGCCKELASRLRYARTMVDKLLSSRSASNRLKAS
G9a block – blocks human histone lysine methyltransferase G9a | Q96KQ7 | G9a H3K9 monomethylation, AlphaScreen, 2 h | Potency, µM (top dose mostly 102 µM), most hits filed as inhibitors | hit rate 8.8% among 350,000; also: nearly all actives have a fitted effect of over 75% in size
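Readings reflect AlphaScreen signal from monomethyl-H3K9 antibody detection. HMT at 20 nM; substrate b-H3K9 500 nM; cofactor SAM 20 uM; 2 h RT reaction; compounds tested as titrations in qHTS with 15 min preincubation.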
Numbers stand for hits; . = inactive; ? = inconclusive; / = no result given; ! = repeats disagree; [ ] = another dose, or the depositor's remark. Calls follow the shape of the dose curve; as a rule, active = well fitted curve in the direction sought with a large enough effect; inconclusive = small, poorly fitted or top-dose-only effect, or another doubt; inactive = no such curve, though single readings can be large; an effect the other way counts as inactive or inconclusive.

SMILES	HP1b binding inh	BAZ2B block	JMJD2A Tudor	Sfp inh	PLK1 PBD block	G9a block
COC(=O)c1ccc(C2C(C(=O)c3cc4ccccc4o3)=C(O)C(=O)N2CCN2CCOCC2)cc1 (stereo not given)	.	.	.	.	.	?
O=C(Nc1nc2n(n1)C(c1ccccc1)C=C(c1ccccc1)N2)c1ccccc1 (stereo not given)	.	20µM	56µM	/	/	10µM
CCOC(=O)c1cc(S(=O)(=O)N(C)Cc2ccccc2)cn1C	.	.	.	.	.	.
NC(=O)c1ccc2c(c1)S(=O)(=O)c1ccccc1C2=O	.	.	.	.	.	.[2.33 µM]
COc1cc(-c2nnc3sc(Cc4ccc(Cl)cc4)nn23)cc(OC)c1OC	.	/	.	/	24µM	/
Fc1ccc(NCc2nc3ccccc3n2CCOc2ccccc2Cl)cc1	.	.	.	/	/	.
COc1ccc(C(C(=O)NCc2ccccc2)N(Cc2cccnc2)C(=O)c2snc(C(N)=O)c2N)cc1OC (stereo not given)	.	.	.	.	.	.
CCOc1cc(C(=O)N(Cc2nc(-c3ccc(C)cc3)no2)C(C)C)cc(OCC)c1OCC	.	.	.	/	/	.
COc1ccc(C2c3ccc4ccccc4c3Oc3ncn(CCO)c(=N)c32)cc1 (stereo not given)	.	?	?	.	.	.
COC(=O)c1c(NC(=O)COC(=O)CC(NC(C)=O)c2ccccc2)sc(C)c1C (stereo not given)	.	.	.	/	.	.
CC(=O)N1CCc2cc(S(=O)(=O)NC(CC(C)C)C(=O)NCCc3ccc(C)cc3)ccc21 (stereo not given)	.	/	.	/	/	.
Fc1ccc(Br)cc1C1C=C(c2ccc(Br)s2)Nc2ncnn21 (stereo not given)	.	?	?	56µM	.	10µM
Cc1cc(=O)oc2c3c(ccc12)OCN(Cc1ccccc1Cl)C3	.	.	.	/	/	.
CC(=O)NC(CC(=O)NCCN1C(=O)S/C(=C\c2ccccc2)C1=O)c1ccccc1 (stereo not given)	.	.	.	.	.	56µM
COc1ccc(NC(=S)Nc2ncccc2C)cc1OC	?	?	?	40µM	.	22µM
COc1ccc(-n2cc(-c3ccc4c(c3)OCO4)n(CC(=O)Nc3cccc(C)c3C)c2=O)c(OC)c1	.	?	?	/	/	5.01µM
COc1ccc(/C=C2\SC(=S)N(N3C(=O)CCC3=O)C2=O)cc1O	.	?	.	.	.	8.9µM
CC(C)Cc1ccc(CN2CCCC(NC(=O)CCN3CCCCC3=O)C2)cc1 (stereo not given)	.	.	.	.	.	.
CC(=O)Nc1sc2c(c1CN1CCN(c3ccccn3)CC1)CCCC2	.	?	?	.	.	32µM
Fc1ccc(C(CCNCc2cccs2)c2ccco2)cc1 (stereo not given)	.	.	.	.	.	.
COc1ccc(CCC(C)NCC(C)c2ccccc2)cc1 (stereo not given)	.	.	.	.	.	/
CSc1nc2nc3c(cc2c(=O)n1-c1ccccc1)COC(C)(C)C3	.	.	.	.	.	50µM
O=C(O)c1cc(NS(=O)(=O)c2cccc3ccccc23)ccc1O	.	.	.	.	.	.
NNC(=S)Nc1c(Br)cc(F)cc1Br	.	.	.	.	.	35µM
CCC(=O)Nc1ccc(Cl)c(NC(=S)NC(=O)c2cc3ccccc3o2)c1	.	.	.	.	.	.
SMILES	HP1b binding inh	BAZ2B block	JMJD2A Tudor	Sfp inh	PLK1 PBD block	G9a block
COc1ccc(NC(=S)NCC(O)c2ccccc2)c(OC)c1 (stereo not given)	.	.	.	.	.	.
Cc1cc(C)c(S(=O)(=O)c2cccc(C)c2C)c(=O)[nH]1	.	.	.	.	.	.[2.33 µM]
C[C@H]1Cc2c(COc3ccccc3)nc3c(c2CO1)CN(C(=O)Cc1cccs1)CC3	/	/	/	.	/	/
Cn1c(Cn2c(=O)sc3ccccc32)nnc1SCC(=O)NC1CCCCC1	.	.	.	.	?	.
O=C(CCS(=O)(=O)c1ccc(Br)cc1)Nc1ccc2c(c1)OCO2	?	50µM	50µM	.	?	?
O=C(O)c1cccc(NC(=O)c2cccc(S(=O)(=O)Nc3cccc(F)c3)c2)c1	.	.	.	/	/	.
Cc1ccc(N2CCN(c3ccc(C)cc3)C2c2ccncc2)cc1	?	.	.[11.4 µM]	45µM	.	35µM
Cc1ccc[n+](-c2nc([O-])sc2C=O)c1	.	?	.[11.4 µM]	.	13µM	?
Nc1ccc(OCc2ccccc2)cc1	.	?	?	.	.	11µM
S=c1[nH]nc(COc2ccccc2)n1/N=C/C=C/c1ccccc1	.	?	?	.	.	1.6µM
CCN1C(=O)[C@H]2[C@H]3[C@H](O)[C@H](O)C/C(=N/OC/C=C(\C)CCC=C(C)C)[C@H]3CC[C@@H]2C1=O	/	/	/	.	/	/
Cc1ccc(C23CCC(=O)N2C(C(=O)O)CS3)c(C)c1 (stereo not given)	.	.	.	.	.	.
CCCCOC(=O)/C=C\C(=O)OCCCC	.	.	.	.	.	.
CCOc1cccc(C(=O)NC(=S)NCc2cccnc2)c1	.	.	.	.	.	.
O=C1C2C3C=CC(C4CC34)C2C(=O)N1/N=C/c1ccc(-c2ccc(F)cc2[N+](=O)[O-])o1 (stereo not given)	.	?	?	.	.	8.9µM

High-throughput results (PubChem)
